Source: PubChem BioAssay (NCATS)
Results filed as inconclusive are left out. A call without a number means that no potency is given here. Active and inactive are the calls of the source. Calls come from the whole dose curve; as a rule, active = well fitted inhibition curve with a large enough effect; inconclusive = small, poorly fitted or top-dose-only effect, or effect the other way; inactive = flat fitted curve, though single readings scatter.

Target: ATP-dependent 6-phosphofructokinase (Trypanosoma brucei brucei) (UniProt O15648)
Sequence (O15648 whole entry, looked up): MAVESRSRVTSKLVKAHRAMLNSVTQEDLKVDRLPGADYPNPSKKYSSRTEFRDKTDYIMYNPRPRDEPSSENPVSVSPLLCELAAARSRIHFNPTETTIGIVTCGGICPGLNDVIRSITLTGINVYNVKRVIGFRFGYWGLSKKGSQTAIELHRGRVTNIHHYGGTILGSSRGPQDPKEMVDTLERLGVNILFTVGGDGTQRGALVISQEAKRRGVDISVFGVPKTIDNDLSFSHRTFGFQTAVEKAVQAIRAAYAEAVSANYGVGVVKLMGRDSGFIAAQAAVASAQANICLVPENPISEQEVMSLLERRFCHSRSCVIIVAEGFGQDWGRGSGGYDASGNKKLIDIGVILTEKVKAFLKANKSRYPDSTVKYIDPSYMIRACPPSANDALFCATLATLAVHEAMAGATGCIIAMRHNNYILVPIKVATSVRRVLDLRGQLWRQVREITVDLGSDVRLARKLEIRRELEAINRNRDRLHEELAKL
Experiment: qHTS Assay to Find Inhibitors of T. brucei phosphofructokinase: hit validation (AID 492961)
Conditions: T. brucei PFK, ADP-Glo luminescence; series mostly up to 51.4 µM
How it was run: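 Measures ADP output of PFK (1.25 nM) at 0.1 mM ATP, 0.5 mM F6P, pH 8.0 TEA buffer with 5 mM MgCl2. No-enzyme wells define full inhibition; uninhibited enzyme wells define zero.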
Potency is the fitted concentration of half-maximal effect.

| Compound | Potency |
| --- | --- |
| O=C(CCl)c1ccc(Oc2ccc(C(=O)CCl)cc2)cc1 | inactive |
| O[C@H]1[C@H]2[C@H](O)CCCN2C[C@H]1O | inactive |
| CCCCCl | inactive |
| CCNC(C)Cc1cccc(C(F)(F)F)c1 (centres undefined) | inactive |
| CN1c2ccccc2C(NCCCCCCC(=O)O)c2ccc(Cl)cc2S1(=O)=O (centres undefined) | inactive |
| O=CC=O | inactive |
| O=C1CCCCC1CN1CCCCC1 (centres undefined) | inactive |
| ClCC1CO1 (centres undefined) | inactive |
| CCC1(c2ccccc2)C(=O)NC(=O)N(C)C1=O (centres undefined) | inactive |
| O=[N+]([O-])c1ccccc1 | inactive |
| CCC1(C)CC(=O)NC(=O)C1 | inactive |
| CCC(C)(S(=O)(=O)CC)S(=O)(=O)CC | inactive |
| CNC(=O)Oc1ccccc1C(=O)Nc1ccccc1 | inactive |
| C/C(=C\c1csc(C)n1)[C@@H]1C[C@@H]2O[C@]2(C)CCC[C@H](C)[C@H](O)[C@@H](C)C(=O)C(C)(C)[C@@H](O)CC(=O)O1 | inactive |
| C[C@]12CCC(=O)C[C@@H]1CC[C@@H]1[C@@H]2CC[C@]2(C)[C@@H](O)CC[C@@H]12 | inactive |
| O=C(NCNC(=O)NC1C(=O)NC(=O)N1CO)NC1C(=O)NC(=O)N1CO (centres undefined) | inactive |
| CC(C)CCON=O | inactive |
| COCC(C)N(C(=O)CCl)c1c(C)csc1C (centres undefined) | inactive |
| CC(Cc1ccccc1)NC=O (centres undefined) | inactive |
| NCC(O)c1cccc(O)c1 (centres undefined) | inactive |

| Compound | Potency |
| --- | --- |
| c1cc2c(c(NC3=NCCN3)c1)CCCC2 | inactive |
| CCON=O | inactive |
| O=[N+]([O-])c1cc(I)c(O)c(I)c1 | inactive |
| c1ccc2sc(SNC3CCCCC3)nc2c1 | inactive |
| C[C@@H](Cc1ccccc1)NCCC(c1ccccc1)c1ccccc1 | inactive |
| c1ccc(C2(N3CCCC3)CCCCC2)cc1 | inactive |
| O=C1CCO1 | inactive |
| CCC1(c2ccccc2)C(=O)NC(=O)N(C(=O)c2ccccc2)C1=O (centres undefined) | inactive |
| S=C=S | inactive |
| CCCC(C)(COC(N)=O)COC(=O)NC1CC1 (centres undefined) | inactive |
| O=C(NC(=O)c1c(F)cccc1F)Nc1ccc(Cl)c(Oc2ncc(C(F)(F)F)cc2Cl)c1 | inactive |
| CC(C)(C)c1cc(O)ccc1O | inactive |
| CC(N)Cc1ccc(O)cc1 (centres undefined) | inactive |
| COC([CH2][Hg])CNC(=O)c1ccccc1OCC(=O)O (centres undefined) | 7.08 µM (active) |
| O=C1CN=C(c2ccccc2)c2cc(Cl)ccc2N1CC1CC1 | inactive |
| Clc1ccccc1Cl | inactive |
| C[CH2][Hg][S]c1ccccc1C(=O)O | 14.1 µM (active) |
| O=c1[nH]cc(N(CCCl)CCCl)c(=O)[nH]1 | inactive |
| CCOC(=O)c1ccccc1C(=O)OCC | inactive |
